Source: PubChem BioAssay (NCATS)
Records with an inconclusive call do not appear. A number with no mark means an inactive call. Active and inactive are the calls of the source. Unless noted, calls follow the shape of the dose curve; as a rule, active = well fitted curve in either direction with a large enough effect (not every such curve was filed as active); inconclusive = small, poorly fitted or top-dose-only effect, or another doubt; inactive = flat fitted curve, though single readings scatter.

Tested on: not listed separately
Experiment: AP1 Signaling Pathway (AID 357);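 also: ME-180 reporter cells stimulated with EGF at its EC50 level; % is scaled to controls: 0 for no effect and ±100 for the full control effect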
Settings: ME-180 (cervical carcinoma) AP-1-bla reporter, EGF-induced, beta-lactamase ratio, 5 h; at 7.69 µM (top of the series) unless noted
Procedure, shortened: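 Beta-lactamase reporter under AP-1 response element, ME-180 background. Stimulus: EC50 EGF. Compound exposure 5 h, 37 °C. Detection: CCF4, 2.5 h RT, 460/530 nm. Values: AC50 from titration.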

Structure (SMILES)	activity change, negative = inhibition [%]
N#C[C@H](c1ccccc1)N1CCCN([C@@H](C#N)c2ccccc2)C1c1ccccc1O (stereo not given in full)	8.03
O=C1CNCCCN2CCN(CCCNCC(=O)Nc3ccc(cc3)S(=O)(=O)c3ccc(cc3)NC(=O)CNCCCN3CCN(CCCNCC(=O)Nc4ccc(cc4)S(=O)(=O)c4ccc(cc4)N1)CC3)CC2	-2.18
Cn1c(=S)c2[nH]c(SCc3cccnc3)nc2n(C)c1=O	-21.1
Nc1ncnc2nc[nH]c12.Nc1ncnc2nc[nH]c12.[Cl][Pt]([Cl])([Cl])[Cl]	-1.02
CSC1(SC2=NCCN2)SC2(NCCN2)S1	-0.329
N=C(N)S[C@H]1c2ccccc2-c2cc([N+](=O)[O-])ccc21	-7.27
c1nc(NCCc2cnc[nH]2)c2[nH]cnc2n1	3.43
COc1ccc2c(c1)Cc1cc(N=[N+]([O-])c3ccc4c(c3)Cc3cc(OC)ccc3-4)ccc1-2	-9.92
C(=N/Nc1nnc2c(n1)[nH]c1ccccc12)/c1cccnc1	-0.49
O=C(CC(=O)c1ccncc1)c1ccccc1	4.49
O=S(=O)(O)c1cc(O)c2c(N=Cc3ccccc3O)cc(S(=O)(=O)O)cc2c1	-14.5
CC(C)(C)C(=O)[C@H]([C@@H](c1ccccc1)N1CCOCC1)N1CCOCC1	0.675
BrC(c1cccc2ccccc12)c1cccc2ccccc12	0.329
C/C(=N/Nc1ccc2ccccc2n1)c1ccccc1O	5.21
O[C@@H](C1=C/C(=C\c2ccncc2)c2ccccc21)c1ccncc1	6.34
Nc1cccc(OCc2nc(N)nc(N)c2-c2ccc(Cl)cc2)c1	6.37
CN(C)c1ccc(/C=N\NC(=O)c2cnc3ccccc3c2)cc1	-12.8
Cc1ccc(S(=O)(=O)Nc2cc(=O)[nH]c3c2CCC3)cc1	6.25
Cc1ccc2c(c1)N[C@H](c1ccc(C(=O)O)cc1)c1cccn1-2	-23.5
COc1cc(Cl)c(CC(=O)c2c[nH]c3ccccc23)cc1OC	-19.9

Structure (SMILES)	activity change, negative = inhibition [%]
Cn1c(=O)c2[nH]c(SCc3ccccn3)nc2n(C)c1=S	-5.29
Nc1nc(SCc2ccccc2[N+](=O)[O-])c2[nH]cnc2n1	-3.57
COCCn1c(=O)c(-c2ccccc2)nc2cnc(Oc3ccccc3)nc21	-29.9
Cn1ncc2c(NCCc3ccccc3)nc(Cl)nc21	-2.77
COc1ccc(Oc2ncc3nc(C)c(=O)n(-c4ccc(OC)cc4)c3n2)cc1	-21.8
CN[C@@H](c1ccncc1)[C@@H](NC)c1ccncc1	11.4
CCCCSCc1nc2nc(Cl)c(Cl)nc2[nH]1	-2.19
CC(C)N1CCN(c2ccncc2S(=O)(=O)N2CCCCC2)CC1	0.726
Nc1nc(SCCc2ccccc2)c2[nH]cnc2n1	-4.07
CN(C)C[C@H]1CCC[C@@H](CN(C)C)C1=O	5.24
O=C1C2=C(Nc3cc([N+](=O)[O-])ccc3N2)O[C@@H]1c1c[nH]c2ccc(COc3ccccc3)cc12	-21.7
O=S(=O)(c1cnccc1N1CCN(CCO)CC1)N1CCCC1	7.47
C[C@](O)(c1ccccc1)c1nccc2ccccc12	-0.483
O=c1oc2cc(N=Cc3ccc4c(c3)OCO4)ccc2c2ccccc12	7.4
C=C[C@]1(C)C[C@H](OC(=O)CO)[C@]2(C)C3C(=O)CC[C@]3(CC[C@H]2C)[C@H](C)[C@H]1O (stereo not given in full)	-0.357
O=C(O)c1ccc(SSc2ccc(C(=O)O)cn2)nc1	-2.82
O=C(CSc1nc2ccc([N+](=O)[O-])cc2s1)c1ccc2ccccc2c1	-4.94
COc1ccc2c(Cl)cc(NC(=S)Nc3ccccc3)nc2c1	9.58
Nc1[nH]c(=S)[nH]c(=O)c1N=Nc1c(Br)cc(S(N)(=O)=O)cc1Br	1.56
Cn1c(=O)c2[nH]c(CCCCc3nc4c([nH]3)c(=O)n(C)c(=S)n4C)nc2n(C)c1=S	1.54

Biological target: Cytochrome P450 1A2 (Homo sapiens) (UniProt P05177)
Experiment: p450-cyp1a2 (AID 410; calls by dose curve; also: potency is read from the fitted curve at half-maximal effect;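 as to activity change, negative = inhibition: -100% = full effect of reference inhibitor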)
Settings: recombinant CYP1A2, luciferin-ME demethylation, luminescence; series mostly up to 11.4 µM; activity change, negative = inhibition: at the top concentration
Procedure, shortened: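 O-Demethylation of luciferin 6' methyl ether by human CYP1A2 is monitored as luciferase luminescence. Substrate sits at Km (100uM); enzyme is 20nM. Values are scaled to 57 uM furafylline as maximal inhibition.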

Sequence of Cytochrome P450 1A2 (Homo sapiens) (P05177 whole entry, looked up): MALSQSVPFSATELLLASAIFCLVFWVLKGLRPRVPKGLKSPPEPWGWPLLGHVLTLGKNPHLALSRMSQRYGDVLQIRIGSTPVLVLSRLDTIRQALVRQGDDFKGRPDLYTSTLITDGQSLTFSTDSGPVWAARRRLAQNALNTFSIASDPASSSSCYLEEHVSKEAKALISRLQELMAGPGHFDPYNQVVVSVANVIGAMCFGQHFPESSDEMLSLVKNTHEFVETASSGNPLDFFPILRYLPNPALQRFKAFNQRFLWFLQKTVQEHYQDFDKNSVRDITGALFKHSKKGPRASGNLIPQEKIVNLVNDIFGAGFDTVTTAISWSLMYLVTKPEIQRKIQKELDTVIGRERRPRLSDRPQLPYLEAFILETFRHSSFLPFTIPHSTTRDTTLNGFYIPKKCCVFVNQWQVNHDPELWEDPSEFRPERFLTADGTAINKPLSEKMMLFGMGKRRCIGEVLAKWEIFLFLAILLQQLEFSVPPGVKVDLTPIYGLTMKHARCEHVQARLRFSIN

Structure (SMILES)	Potency	activity change, negative = inhibition
N#C[C@H](c1ccccc1)N1CCCN([C@@H](C#N)c2ccccc2)C1c1ccccc1O (stereo not given in full)	3.98 µM (active)	–
O=C1CNCCCN2CCN(CCCNCC(=O)Nc3ccc(cc3)S(=O)(=O)c3ccc(cc3)NC(=O)CNCCCN3CCN(CCCNCC(=O)Nc4ccc(cc4)S(=O)(=O)c4ccc(cc4)N1)CC3)CC2	–	-3.9%
Cn1c(=S)c2[nH]c(SCc3cccnc3)nc2n(C)c1=O	3.98 µM (active)	–
Nc1ncnc2nc[nH]c12.Nc1ncnc2nc[nH]c12.[Cl][Pt]([Cl])([Cl])[Cl]	–	13.2% [at 2.29 µM]
CSC1(SC2=NCCN2)SC2(NCCN2)S1	0.398 µM (active)	–
N=C(N)S[C@H]1c2ccccc2-c2cc([N+](=O)[O-])ccc21	0.158 µM (active)	–
c1nc(NCCc2cnc[nH]2)c2[nH]cnc2n1	5.01 µM (active)	–
COc1ccc2c(c1)Cc1cc(N=[N+]([O-])c3ccc4c(c3)Cc3cc(OC)ccc3-4)ccc1-2	1.58 µM (active)	–
C(=N/Nc1nnc2c(n1)[nH]c1ccccc12)/c1cccnc1	0.631 µM (active)	–
O=C(CC(=O)c1ccncc1)c1ccccc1	0.1 µM (active)	–
O=S(=O)(O)c1cc(O)c2c(N=Cc3ccccc3O)cc(S(=O)(=O)O)cc2c1	–	-23.7% [at 2.29 µM]
CC(C)(C)C(=O)[C@H]([C@@H](c1ccccc1)N1CCOCC1)N1CCOCC1	–	-6.9%
BrC(c1cccc2ccccc12)c1cccc2ccccc12	1.26 µM (active)	–
C/C(=N/Nc1ccc2ccccc2n1)c1ccccc1O	1.58 µM (active)	–
O[C@@H](C1=C/C(=C\c2ccncc2)c2ccccc21)c1ccncc1	0.1 µM (active)	–
Nc1cccc(OCc2nc(N)nc(N)c2-c2ccc(Cl)cc2)c1	0.158 µM (active)	–
CN(C)c1ccc(/C=N\NC(=O)c2cnc3ccccc3c2)cc1	1.58 µM (active)	–
Cc1ccc(S(=O)(=O)Nc2cc(=O)[nH]c3c2CCC3)cc1	3.98 µM (active)	–
Cc1ccc2c(c1)N[C@H](c1ccc(C(=O)O)cc1)c1cccn1-2	0.794 µM (active)	–
COc1cc(Cl)c(CC(=O)c2c[nH]c3ccccc23)cc1OC	1 µM (active)	–

Structure (SMILES)	Potency	activity change, negative = inhibition
Cn1c(=O)c2[nH]c(SCc3ccccn3)nc2n(C)c1=S	0.0126 µM (active)	–
Nc1nc(SCc2ccccc2[N+](=O)[O-])c2[nH]cnc2n1	5.01 µM (active)	–
COCCn1c(=O)c(-c2ccccc2)nc2cnc(Oc3ccccc3)nc21	1.58 µM (active)	–
Cn1ncc2c(NCCc3ccccc3)nc(Cl)nc21	2.51 µM (active)	–
COc1ccc(Oc2ncc3nc(C)c(=O)n(-c4ccc(OC)cc4)c3n2)cc1	15.8 µM (active)	–
CN[C@@H](c1ccncc1)[C@@H](NC)c1ccncc1	–	-13.3%
CCCCSCc1nc2nc(Cl)c(Cl)nc2[nH]1	3.16 µM (active)	–
CC(C)N1CCN(c2ccncc2S(=O)(=O)N2CCCCC2)CC1	–	-17% [at 2.29 µM]
Nc1nc(SCCc2ccccc2)c2[nH]cnc2n1	3.16 µM (active)	–
CN(C)C[C@H]1CCC[C@@H](CN(C)C)C1=O	–	-12.3%
O=C1C2=C(Nc3cc([N+](=O)[O-])ccc3N2)O[C@@H]1c1c[nH]c2ccc(COc3ccccc3)cc12	2.51 µM (active)	–
O=S(=O)(c1cnccc1N1CCN(CCO)CC1)N1CCCC1	–	-8.3% [at 2.29 µM]
C[C@](O)(c1ccccc1)c1nccc2ccccc12	–	-17.4%
O=c1oc2cc(N=Cc3ccc4c(c3)OCO4)ccc2c2ccccc12	0.00794 µM (active)	–
C=C[C@]1(C)C[C@H](OC(=O)CO)[C@]2(C)C3C(=O)CC[C@]3(CC[C@H]2C)[C@H](C)[C@H]1O (stereo not given in full)	–	-21% [at 2.29 µM]
O=C(O)c1ccc(SSc2ccc(C(=O)O)cn2)nc1	3.16 µM (active)	–
O=C(CSc1nc2ccc([N+](=O)[O-])cc2s1)c1ccc2ccccc2c1	3.16 µM (active)	–
COc1ccc2c(Cl)cc(NC(=S)Nc3ccccc3)nc2c1	0.398 µM (active)	–
Nc1[nH]c(=S)[nH]c(=O)c1N=Nc1c(Br)cc(S(N)(=O)=O)cc1Br	3.16 µM (active)	–
Cn1c(=O)c2[nH]c(CCCCc3nc4c([nH]3)c(=O)n(C)c(=S)n4C)nc2n(C)c1=S	–	-13.8% [at 2.29 µM]
